AmpC no deterg: qHTS Inhibitors of AmpC Beta-Lactamase (assay without detergent); actives 0.52% (n = 330,000); AmpC nitrocefin hydrolysis, absorbance 480 nm, 0.0001% Triton; Potency, µM (highest dose often 57.1 µM), inactives show at the top dose activity change, negative = inhibition, hits mostly inhibitors;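 further: plate controls were no compound for no effect and no enzyme for full effect; nearly all actives have a fitted effect of over 20% in size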
Target sequence (P00811 whole entry, looked up): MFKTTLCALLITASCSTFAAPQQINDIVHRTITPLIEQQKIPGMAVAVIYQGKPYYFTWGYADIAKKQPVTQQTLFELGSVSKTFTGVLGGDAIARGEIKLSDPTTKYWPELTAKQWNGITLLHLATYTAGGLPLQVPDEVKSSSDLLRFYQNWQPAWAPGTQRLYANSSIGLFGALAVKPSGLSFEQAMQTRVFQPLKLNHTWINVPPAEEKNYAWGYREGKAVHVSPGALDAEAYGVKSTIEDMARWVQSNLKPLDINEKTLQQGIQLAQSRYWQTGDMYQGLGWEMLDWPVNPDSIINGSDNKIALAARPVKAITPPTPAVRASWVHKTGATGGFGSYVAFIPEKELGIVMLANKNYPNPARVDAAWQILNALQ
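AmpC (5.3 nM in the dispensed reagent) in 20 mM phosphate pH 7.0 with 0.01% (detergent screen) or 0.0001% Triton X-100 was preincubated with compounds for 15 min at room temperature. Nitrocefin was then added from an 800 uM solution, and hydrolysis was followed at 480 nm.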
Pf growth 48h: Primary qHTS for delayed death inhibitors of the malarial parasite plastid, 48 hour incubation | actives 5.9% (n = 310,000) | Potency, µM (titrated, usually from 28.7 µM), for the others: top-dose activity change, negative = inhibition, hits mostly inhibitors | P. falciparum luciferase growth in erythrocytes, 48 h
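Erythrocytes infected with P. falciparum carrying an integrated firefly luciferase reporter (2% hematocrit, 0.1% parasitemia final) were exposed to compounds in RPMI 1640 with 0.5% Albumax at 37 C, 5% CO2. Growth inhibition was scored as reduced luminescence.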
AmpC detergent: qHTS Inhibitors of AmpC Beta-Lactamase (assay with detergent) | AmpC hydrolysis of nitrocefin, absorbance 480 nm, 0.01% Triton | AID 485294, 2010 | Potency, µM (top dose mostly 114 µM), inactives show top-dose activity change, negative = inhibition, hits mostly inhibitors | P00811 | actives 0.041% (n = 370,000);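 further: 0% = no-compound wells and -100% = no-enzyme wells; nearly all actives have a fitted effect of over 25% in size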
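AmpC (5.3 nM in the dispensed reagent) in 20 mM phosphate pH 7.0 with 0.01% (detergent screen) or 0.0001% Triton X-100 was preincubated with compounds for 15 min at room temperature. Nitrocefin was then added from an 800 uM solution, and hydrolysis was followed at 480 nm.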
HCV inh: qHTS Assay for Inhibitors of Hepatitis C Virus (HCV); Huh7.5.1 HCVcc-Cre infection, luciferase reporter, 44 h; Potency, µM (series often up to 41.8 µM), without a hit: top-dose activity change, negative = inhibition, hits mostly inhibitors; actives 3.4% (n = 340,000)
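Infectious HCVcc-Cre (~0.5 moi) was added to cells just after compound, with cells seeded 4 h earlier at 1,000 per well. Luciferase activity after 44 h culture reported infection; substrate was incubated 15 min at room temperature before reading.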
Pf growth 96h: Primary qHTS for delayed death inhibitors of the malarial parasite plastid, 96 hour incubation; actives 6.9% (n = 320,000); P. falciparum luciferase reporter growth, 96 h; Potency, µM (top dose mostly 28.7 µM), inactives show at the top dose activity change, negative = inhibition, usual class: inhibitors; AID 504834, 2011
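Parasite growth measured via integrated firefly luciferase reporter in P. falciparum. Infected erythrocytes at 2% hematocrit, 0.05% parasitemia final were treated 96 hours at 37 C under 5% CO2, and luminescence was read.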
AMA1-RON2 inh: qHTS for Inhibitors of AMA1-RON; Towards Development of Antimalarial Drug Lead: Primary Screen | Plasmodium falciparum AMA1 (3D7) - RON2 peptide interaction | AlphaScreen AMA1-biotinylated RON2 peptide binding | Potency, µM (highest dose often 58.2 µM), without a hit: top-dose activity change, negative = inhibition, most hits filed as inhibitors | actives 0.2% (n = 360,000);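 further: 0% = vehicle wells and -100% = peptide control; nearly all actives have a fitted effect of over 45% in size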
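AMA1 (3D7) with his tag at 25 nM final met compounds first, then biotinylated RON2 peptide at 25 nM; detection used donor plus acceptor beads, 10 µg/mL apiece, read by AlphaScreen after 30 min at room temperature.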
* marks the source's active call; other numbers are inactive results; ? = inconclusive; / = not tested or not shown; [ ] = dose if it differs, or a comment. Rows were chosen to be rich in hits. Some 11% of all compounds tested hit in one or more screens of this group. The call rests on the fitted dose curve; in most records, active means well fitted curve in the direction sought with a large enough effect; inconclusive means small, poorly fitted or top-dose-only effect, or another doubt; inactive means no such curve, though single readings can be large; an effect the other way counts as inactive or inconclusive. Unless noted, on the % scale 0 is the no-effect control and ±100 the full control effect; potency means the concentration at half of the fitted maximal effect.

SMILES | AmpC no deterg | Pf growth 48h | AmpC detergent | HCV inh | Pf growth 96h | AMA1-RON2 inh
CCOc1ccc(S(=O)(=O)N2CCN(C(=O)c3ccc(C)c(S(=O)(=O)N4CCOCC4)c3)CC2)cc1 | 11% | / | / | ? | / | 7%[11.6 µM]
CC(C)c1nn2c(=O)cc(COC(=O)c3ccc(NC(=O)c4cccs4)cc3)nc2s1 | / | / | 11% | / | / | /
CCn1cc(C2=NCC(C)O2)c2ccccc21 (stereo not drawn) | 2% | 0% | -4% | 14µM* | ? | -6%
CCc1ccccc1-n1c(SCC(=O)NC)nnc1-c1cccnc1 | 1% | ? | 35µM* | 19% | 3% | 15%
CCN(CC)C(=O)c1ccc(NC(=O)c2ccc(-c3nn(C)c(=O)c4ccccc34)cc2)cc1 | 6% | 9% | 4% | -14% | 10µM* | -7%
CCC(C)(C)n1nnnc1C(c1ccncc1)N1CCN(c2cccc(OC)c2)CC1 (stereo not drawn) | 95% | 0% | -11% | 1% | 2.6µM* | -3%
CCOC(=O)c1c(C)[nH]c(-c2csc(N)n2)c1C | 56% | 2.9µM* | 0% | ? | ? | -9%
Cc1ccc(NC(=O)CNc2ccc(OC(C)C)cc2)c(C)c1 | -29% | ? | 1% | ? | 13µM* | -13%
CCCc1cnc2c(c1SCC(=O)N(C)c1ccccc1)c(=O)n(C)c(=O)n2C | / | / | 1% | / | / | /
COc1cccc(/C=C2\SC(=S)N(CCCC(=O)N3CCCCC3CCO)C2=O)c1 (stereo not drawn) | 208% | ? | -6% | ? | 3.7µM* | -24%
COc1cc(C)ccc1OCCn1c(-c2ccc(Cl)cc2)nc2ccccc2c1=O | / | / | 9% | / | / | /
Cc1ccc(CSc2nc3c(c(=O)[nH]c(=O)n3C)n2CCC(C)C)cc1 | -29% | / | ? | ? | 2.9µM* | 5%
CCc1nnc(SCC(=O)N(CC)c2ccccc2)c2cc3oc(C)cc3n12 | / | / | -1% | / | / | /
COc1cc(Cl)c(C)cc1NC(=O)CCc1nc2cccnc2n1-c1ccccc1 | / | / | 6% | / | / | /
Cc1ccc(Cn2ccc(=O)c(OCc3ccccc3)c2C)cc1 | 5% | / | -20% | -1% | 23% | 7%
Cc1ccc(NC(=S)NC2CC3CCC(C2)N3Cc2ccco2)c(C)c1 (stereo not drawn) | -4% | 7% | -1% | -2% | ? | -3%
O=C(Nc1nnc(-c2ccco2)o1)c1ccc(Cl)s1 | -19% | 3% | 3% | -27% | ? | 63%
COc1ccc(N2C(N)=NC(N)=NC23CCCC3)cc1 | -11% | 0.93µM* | 4% | 12% | 102% | 4%
CCc1ccc2n(-c3ccc(OC)cc3)c([S-])c(C(=O)Nc3cc(C)cc(C)c3)[n+]2c1 | -9% | 13µM* | -5% | -12% | 8.3µM* | 1%
Oc1ccc(/C=N/Nc2nc(-c3cccnc3)nc3ccccc23)c(O)c1 | -34% | 9.3µM* | -2% | 11µM* | ? | 107%
CN1C[C@@H]2C[C@@H](C3=Cc4cc(Cl)ccc4OC3)N3CCC[C@@]23C1=O | 98% | -25% | -5% | ? | 5% | -7%
N#Cc1ccc(C(=O)NCC(c2ccco2)N2CCCCC2)cc1 (stereo not drawn) | -2% | / | 3% | -30% | 10µM* | 7%
